From PubChem BioAssay (EPA / NIEHS)
Where “and” joins values, the source holds several entries; their conditions need not be identical. Identical values can stand only once. Calls of active or inactive are those of the source. Rule for the calls: active = hit-call score of the fitted dose curve at least 0.9, where 1 is the maximum; inactive = score below 0.9.

Read-out: Vascular cell adhesion molecule 1 (VCAM1), VCAM1 (gene 7412)
Test: BSK_LPS_VCAM1: BioMAP Diversity Plus: LPS Assay for Vascular cell adhesion molecule 1 (VCAM1) Biomarker Activity (AID 2283086)
Conditions: primary human HUVEC with PBMC; actives raise or lower the signal
Procedure: BSK_LPS is a cell-based, multiplexed-readout assay that uses umbilical vein endothelium and peripheral blood mononuclear cells, a human vascular primary cell co-culture, with measurements taken at 24 hours after chemical dosing in a 96-well plate.BSK_LPS_VCAM1 is an assay component measured in the BSK_LPS assay. It measures VCAM-1 antibody related to regulation of gene expression using ELISA technology.Data from the assay component BSK_LPS_VCAM1 was analyzed into 1 assay endpoint. This assay endpoint, BSK_LPS_VCAM1, was analyzed with bidirectional fitting relative to DMSO as the negative control and baseline of activity. Using a type of binding reporter, gain or loss-of-signal activity can be used to understand changes in the signaling as they relate to the gene VCAM1. Furthermore, this assay endpoint can be referred to as a primary readout, because this assay has produced multiple assay endpoints where this one serves a signaling function. To generalize the intended target to other relatable targets, this assay endpoint is annotated to the cell adhesion molecules intended target family, where the subfamily is Immunoglobulin CAM.
The levels of cell surface (or secreted, indicated by the prefix "s") biomarker endpoints were measured by ELISA. Overt cytotoxicity to cells in confluent adherent cultures (all systems other than the BT system) was assessed by measuring total protein levels using sulforhodamine B (SRB) staining in parallel cultures at the time of biomarker measurements, indicated as SRB endpoints. For proliferation assays for adherent cell types, individual cell types are cultured at sub-confluence and relative cell numbers quantified by SRB staining at time points optimized for each system (48 h: 3C and CASM3C systems; 72 h: BT and HDF3CGF systems; 96 h: SAg system). SRB was performed by staining cells with 0.1% SRB after fixation with 10% TCA and reading wells at 560 nm.Viability and proliferation of PBMC (T cells) was quantified by Alamar Blue reduction for the SAg and BT systems. For PBMC viability (referred to as PBMC Cytotoxicity within the assay endpoint names), cells were plated (75,000/well in a 96-well plate) and then chemical samples added for 1 h before addition of activators, SEB and TSST-1 (20 ng/mL final concentration each). Cells were incubated for 90 h. Then, Alamar Blue (20 uL/well) (Invitrogen, Cat DAL1100) was added for 6 h, and the plates were read with a fluorescence microplate reader at 546/580 nm (excitation/emission). For PBMC proliferation, cells were plated and activated as above but incubated for only 16 h prior to addition of Alamar Blue. Plates were read after 6 h.

SMILES | outcome | AC50
COc1ccccc1Oc1c(NS(=O)(=O)c2ccc(C(C)(C)C)cc2)nc(-c2ncccn2)nc1OCCO | inactive | 
O=[N+]([O-])c1cc(S(=O)(=O)Nc2ccccc2)ccc1Nc1ccccc1 |  | 13.6 µM (active) and 12.6 µM (active)
CCC[Si](OC(C)=O)(OC(C)=O)OC(C)=O | inactive | 
CCCCCCCCCC/C=C/C1CC(=O)OC1=O (configuration not stated) | inactive | 
OC(C(F)(F)F)(C(F)(F)F)C(O)(C(F)(F)F)C(F)(F)F |  | 21.9 µM (active) and 28.8 µM (active)
CC(C)CC(=O)CC(C)CC(C)C (configuration not stated) | inactive | 
Cc1cccnc1 | inactive | 
COC(=O)/C=C\C(=O)OC |  | 8.6 µM (active)
Cc1cc(-n2nc3ccc(Cl)cc3n2)c(O)c(C(C)(C)C)c1 | inactive | 
Oc1cccc2ccccc12 | inactive | 
CCCCCCCCCCCCCCCCCC[N+](C)(C)C |  | 7.96 µM (active)
CCCCCCC(O)CCCCCCCCCCC(=O)OC (configuration not stated) | inactive | 
C1CN(CCOCCN2CCOCC2)CCO1 | inactive | 
CC[N+](CC)(CC(=O)Nc1c(C)cccc1C)Cc1ccccc1 (tested in a mixture with another compound) | inactive | 
Cc1c(C(N)=O)cc([N+](=O)[O-])cc1[N+](=O)[O-] | inactive | 
CN(C)CCC(c1ccc(Cl)cc1)c1ccccn1 (configuration not stated) | inactive | 
CN(C)c1ccc(C(c2ccccc2)c2ccc(N(C)C)cc2)cc1 |  | 4.93 µM (active)
O=C(C(=O)c1ccccc1)c1ccccc1 | inactive | 
CN(C)Cc1cc(C(C)(C)C)c(O)c(C(C)(C)C)c1 | inactive | 
CCC(C)=NO | inactive | 
CC(C)C1OCCN1CCOC(=O)NCCCCCCNC(=O)OCCN1CCOC1C(C)C (configuration not stated) | inactive | 
COc1ccc(C(=O)c2ccccc2O)c(O)c1 | inactive | 
Sc1nc2ccccc2s1 | inactive | 
CCCCC(CC)COC(=O)C=Cc1ccc(OC)cc1 (configuration not stated) | inactive | 
CC[N+](CC)(CC(=O)Nc1c(C)cccc1C)Cc1ccccc1 | inactive | 
CCCCCCCCCCC1CO1 (configuration not stated) |  | 32.3 µM (active)
COc1cc(CNC(=O)CCCC/C=C/C(C)C)ccc1O | inactive | 
